ELG1 DNA repair – inhibitors of ELG1-dependent DNA repair in HEK293T cells. 330,000 compounds, 2.3% hits. HEK293T ELG1-luciferase reporter, luminescence, 16 h; DNA damage induced by 5-fluorouridine. Potency, µM (top dose mostly 46.1 µM), for the others: at the highest dose activity change, negative = inhibition, hits mostly inhibitors. AID 504467; further: on the % scale 0 is the no-effect control and ±100 the full control effect; nearly all actives have a fitted effect of over 55% in size
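HEK293T cells expressing luciferase-tagged ELG1 (2,000/well) received 5-Fluorouridine plus compound or DMSO for 16 hr at 37 °C. Luciferase was read by ONE-Glo luminescence after 30 min at room temperature.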
KB-3-1 cytotox – KB-3-1 parental cell cytotoxicity; 400,000 compounds, 1.4% hits; Potency, µM (doses to about 46.1 µM), actives largely listed as cytotoxic; AID 1347075; KB-3-1 viability, CellTiter-Glo ATP luminescence, 72 h; further: on the % scale 0 is the no-effect control and ±100 the full control effect; nearly all actives have a fitted effect of over 60% in size
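Cells are dispensed, compounds pinned in, plates held at 37 °C for 72 h, then CellTiter-Glo is added and luminescence read after 10 minutes. Cell line: parental KB-3-1 in phenol-red-free DMEM, 10% FBS.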
MCF10A rerep – induces DNA re-replication in MCF 10a normal breast cells. 350,000 compounds, 2.9% hits. AID 624296. Potency, µM (series often up to 46.1 µM), for inactives: top-dose activity, positive = re-replication, usual class: activators. MCF 10A DNA re-replication, Hoechst nuclear intensity, 48 h; further: % of control where 0% means no effect; nearly all actives have a fitted effect of over 50% in size
SW480 rereplic – inducers of DNA re-replication in SW480 colon cancer cells; SW480 DNA re-replication, Hoechst DNA content imaging, 48 h; Potency, µM (series often up to 46.1 µM), for the others: at the highest dose re-replication activation, most hits filed as activators; 340,000 compounds, 1.8% hits; further: % of control where 0% means no effect; nearly all actives have a fitted effect of over 55% in size
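Treated cells incubate 48 hr (37 C, 5% CO2), are stained 40 min with Hoechst, and nuclear fluorescence is enumerated; a rise in nuclei with high DNA signal marks re-replication.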
KB-V1 cytotox – KB-V1 MDR subline cytotoxicity. 400,000 compounds, 3.4% hits. Potency, µM (series often up to 46.1 µM), actives largely listed as cytotoxic. KB-V1 MDR cells viability, CellTiter-Glo, 72 h; further: on the % scale 0 is the no-effect control and ±100 the full control effect; nearly all actives have a fitted effect of over 60% in size
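In this primary screen, KB-V1 cells overexpressing P-gp are incubated with library compounds (lowest to highest concentration) for 72 h at 37 degrees C before a luminescent ATP viability read.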
* = called active by the depositor; i = inactive; ? = inconclusive; / = no result shown; [ ] = remark or other dose. A selection: hits, their analogues and other compounds. The true share with any hit is near 8.1%. The call rests on the fitted dose curve; in most records, active means well fitted curve in the direction sought with a large enough effect; inconclusive means small, poorly fitted or top-dose-only effect, or another doubt; inactive means no such curve, though single readings can be large; an effect the other way counts as inactive or inconclusive. Potency means the concentration at half of the fitted maximal effect.

SMILES	ELG1 DNA repair	KB-3-1 cytotox	MCF10A rerep	SW480 rereplic	KB-V1 cytotox
O=C(Nc1ccc(F)cc1)N1CCCN(c2nccc(C(F)(F)F)n2)CC1	?	i	1%	0%	i
COc1ccccc1-n1cnnc1SCC(=O)N1CCN(C(=O)c2ccco2)CC1	2%	i	?	-7%	i
COc1cc(C2C=C(c3cccs3)Nc3ncnn32)cc(OC)c1OC (stereo not drawn)	?	1µM*	?	?	3.7µM*
Cc1ccc(S(=O)(=O)N(C)CC(=O)Nc2nc3ccccc3s2)cc1	?	i	?	6%	i
C[N+]1(CCCCSc2ccc(O)cc2)CCCCC1	-2%	18µM*	21%	6%	i
COc1ccccc1-c1cnn2c(NC3CCCC3)cc(C)nc12	?	i	16µM*	28%	?
O=[N+]([O-])c1ccc(Nc2cccc(F)c2)nc1	3%	i	0.73µM*	-2%	i
CCOC(=O)C1=C(C)N=c2s/c(=C\c3ccc(O)c([N+](=O)[O-])c3)c(=O)n2C1c1ccccc1OC (stereo not drawn)	-29%	?	?	17%	?
COc1ccc2cc(C3(C)NC(=O)N(CC(=O)NCC(F)(F)F)C3=O)ccc2c1 (stereo not drawn)	27%	i	3%	-8%	i
C=CCC[C@H](Cc1ccc(F)cc1)C(=O)OC[C@H](Cc1c[nH]c2ccccc12)NC(=O)[C@@H](CC=C)CC(=O)N(CCO)Cc1ccccc1	23µM*	i	?	?	21µM*
CCCCC12CN3CC(C)(CN(C1)C3c1ccc(OCc3ccccc3)cc1)C2=O (stereo not drawn)	/	i	/	/	i
CCOC(=O)C1CCN(C(=O)c2sc3nc(C)nc(N4CCC(C)CC4)c3c2C)CC1	23µM*	i	22%	-4%	i
Cc1ccc(-c2cc(C(F)(F)F)n3nc(C(=O)NCCCn4ccnc4)cc3n2)cc1C	?	i	15µM*	?	i
Cc1cc(N2CC(C(=O)NCc3cccs3)CC2=O)ccc1C(C)C (stereo not drawn)	-8%	?	4%	-1%	?
CC(C)c1ccccc1NC(=O)COC(=O)Cc1cccc(C(F)(F)F)c1	-4%	i	2%	-1%	i
Nc1c(-c2ccccc2)cnn1-c1cccc([N+](=O)[O-])c1	?	i	6%	-13%	23µM*
COC(=O)c1ccc(NC(=O)COc2ccc(N(C)S(=O)(=O)c3ccc(C)cc3)cc2)cc1	?	/	18µM*	-5%	/
COc1ccc(C(CCNCc2ccc(N(C)C)cc2)c2ccccc2)cc1 (stereo not drawn)	-28%	i	?	18µM*	?
CC(C)COc1cccc(C(=O)Nc2cc(S(=O)(=O)N3CCOCC3)ccc2N2CCCC2)c1	/	i	18%	12%	18µM*
COc1ccc(-c2nc(C)c(CCNS(=O)(=O)c3cc(Cl)ccc3Cl)s2)cc1	/	15µM*	/	/	21µM*
O=S(=O)(NC(=NCc1ccccc1)c1ccc(F)cc1)c1ccc(Cl)cc1	3%	i	0.73µM*	-59%	?
CCC1(c2ccc(Cl)cc2)NC(=O)N(CC(=O)NC2CCCC(C)C2C)C1=O (stereo not drawn)	6%	i	67%	4.1µM*	i
CCn1c(=O)c2ccccc2n(CC(=O)NC2CCCCC2)c1=O	6%	i	-5%	-64%	i
CSc1ccc(S(=O)(=O)NC2CC3CCC2C3)cc1 (stereo not drawn)	2%	i	18%	-50%	i
O=C(/C=C/c1cccs1)N1CCN(c2ccc(O)cc2)CC1	?	?	16µM*	?	i
SMILES	ELG1 DNA repair	KB-3-1 cytotox	MCF10A rerep	SW480 rereplic	KB-V1 cytotox
CCCCOc1ccc(Cl)cc1CSc1nnc(CC)n1N	-2%	i	10%	-3%	i
Cc1cc(C(=O)CN2C(=O)NC3(CCCCC3C)C2=O)c(C)n1Cc1cccs1 (stereo not drawn)	?	i	15%	1%	23µM*
COc1ccccc1N1CCN(CC(O)c2c(C)[nH]c3ccccc23)CC1 (stereo not drawn)	3%	i	18µM*	?	i
CCC(=O)NC(c1ccccc1)c1c(OC(C)=O)ccc2ccccc12 (stereo not drawn)	12%	i	2%	-3%	?
CC(OC(=O)C1=Cc2ccccc2OC1)C(=O)NCC1CCCO1 (stereo not drawn)	/	i	21µM*	0%	i
Clc1ccc(C(c2nnnn2C2CCCC2)N2CCSCC2)cc1 (stereo not drawn)	?	i	21µM*	-3%	i
Cc1ccc(NC2=CC(=O)OC(C)C2)cc1 (stereo not drawn)	1%	i	-5%	-3%	i
O=C(N[C@@H]1C/C=C\C[C@@H](CC(=O)N(CCO)Cc2ccccc2)C(=O)NC[C@H](c2ccccc2)OC1=O)OCC1c2ccccc2-c2ccccc21	15µM*	?	?	?	?
CC(C)OC(=O)C[N+](C)(C)CCN1C(=O)C2C(c3ccccc3)C=CC(c3ccccc3)C2C1=O (stereo not drawn)	-12%	i	2%	-19%	i
O=C(O)c1cc(O)ccc1N=Nc1ccccc1	-25%	i	23µM*	?	i
Cc1cc(=O)oc(C)c1C(=O)Nc1c(C)n(C)n(-c2ccccc2)c1=O	5%	i	-1%	1%[9.22 µM]	i
CCc1c(C#N)c(SCCC(=O)Nc2ccc(OC)cc2)nc2c1C(=O)CC(C)(C)C2	?	i	14%	5%	?
COC(=O)Nc1sc2c(c1C(=O)NCc1ccco1)CCC2	-23%	i	2%	1%	i
O=C(Nc1ccccn1)Nc1ccccc1Cl	?	i	-3%	2%	i
COc1ccc(NS(=O)(=O)c2ccc3oc(SC4CCOC4=O)nc3c2)cc1 (stereo not drawn)	17%	i	2.9µM*	?	i
CC(C)Cn1c(N)c(C(=O)CSc2nnc(-c3ccco3)n2C)c(=O)n(C)c1=O	1%	i	21%	?	i
COc1ccccc1-c1cc(NC=O)c2ncc(-c3ccc(S(C)(=O)=O)cc3)n2c1	/	13µM*	/	/	16µM*
O=C(Nc1ccc(Cl)cc1)Nc1nnc(SCc2ccccc2)s1	6%	i	0%	-5%	i
CCN1/C(=C/C=C/c2oc3ccc(-c4ccccc4)cc3[n+]2CC)Oc2ccc(-c3ccccc3)cc21	12µM*	9.2µM*	-9%	?	15µM*
COc1cc(CN2CCc3ccccc3C2)cc([N+](=O)[O-])c1O	-5%	i	-2%	-5%	i
CCNc1nc(NCC)nc(SCCOC(=O)c2ccccc2)n1	-11%	i	-1%	-4%[9.22 µM]	i
O=C(Nc1ccc(N2CCOCC2)cc1)c1csc([C@@H]2C[C@H](O)[C@@H](CO)O2)n1	/	i	/	/	i
O=C1N/C(=N\N=C\c2ccccn2)SC1Cc1cccc(SC(F)F)c1 (stereo not drawn)	-22%	?	?	?	3.7µM*
